NR2F2 inh: NR2F2 (human) inhibition, primary screen; HEK293T NGFI-A luciferase reporter, luminescence; AID 686940; inhibition, % at 8.6 µM; 370,000 compounds, 0.7% hits;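 active = inhibition above a per-plate cutoff, mean inhibition of test wells between control levels plus 3 SD, cut at about 38% in these data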;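 note: cells cotransfected with COUP-TFII expression vector driving the NGFI-A reporter; 0% = median of COUP-TF2 test wells and 100% = reporter-only cells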
Target sequence (P24468 whole entry, looked up): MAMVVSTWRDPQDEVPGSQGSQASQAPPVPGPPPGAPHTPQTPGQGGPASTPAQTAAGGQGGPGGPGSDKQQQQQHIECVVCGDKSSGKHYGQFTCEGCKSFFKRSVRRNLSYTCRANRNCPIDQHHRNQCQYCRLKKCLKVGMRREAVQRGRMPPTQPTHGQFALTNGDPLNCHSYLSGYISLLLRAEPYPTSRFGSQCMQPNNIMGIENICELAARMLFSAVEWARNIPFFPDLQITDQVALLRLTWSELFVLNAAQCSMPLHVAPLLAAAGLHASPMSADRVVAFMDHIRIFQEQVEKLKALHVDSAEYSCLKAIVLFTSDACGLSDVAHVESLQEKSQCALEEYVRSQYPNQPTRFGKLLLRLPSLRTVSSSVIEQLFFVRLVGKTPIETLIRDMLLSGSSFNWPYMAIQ
Gli-Sufu block: Gli-Sufu pathway antagonism | Sufu-KO-LIGHT fibroblasts, Gli luciferase reporter luminescence | inhibition, % at 5 µM | 340,000 compounds, 0.74% hits | AID 588413;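 active = inhibition above about 55%, limit read from the data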;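 note: 0% = DMSO-treated cells and 100% = wells with medium but no cells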
LRH-1 inv ag: NR5A2 inverse agonism in reporter assay | O00482 | HEK293T StAR-luciferase reporter, LRH-1 transfected, 24 h | inhibition, % at 3.6 µM | 360,000 compounds, 0.13% hits | AID 602396;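 active = inhibition above the mean inhibition of all tested compounds plus 3 SD, cut at about 73% in these data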;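 note: 0% = DMSO wells and 100% = reporter-only cells lacking LRH-1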
NCOA1 inh: inhibitors of human steroid receptor coactivator 1 (SRC1) | Q15788 | HEK293 GAL4-SRC1 luciferase reporter, luminescence | inhibition, % at 3.6 µM | 360,000 compounds, 0.12% hits;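 active = inhibition above the campaign mean plus 3 SD, with each screening campaign given its own cutoff, cut at about 60% in these data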;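 note: 0% = DMSO treated cells and 100% = gossypol at 36 µM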
SRC2 inh: inhibits human steroid receptor coactivator 2; Q15596; HEK293 GAL4-SRC2 luciferase reporter, luminescence; inhibition, % at 9 µM; 370,000 compounds, 0.17% hits; AID 651957;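 active = inhibition above the mean inhibition of all tested compounds plus 3 SD, set per campaign, cut at about 52% in these data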;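 note: 0% = DMSO treated cells and 100% = cells given Gossypol at 36 µM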
SRC3 inh: inhibits human SRC3 coactivator. Q9Y6Q9. 360,000 compounds, 0.17% hits. AID 588352. HEK293 GAL4-SRC3 luciferase reporter, luminescence. inhibition, % at 3.6 µM;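 active = inhibition above a per-campaign cutoff, the mean of all compounds plus 3 SD, cut at about 60% in these data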;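 note: 0% = DMSO-treated cells and 100% = gossypol-treated cells at 36 µM; higher means less SRC3-driven luciferase light from the GAL4 reporter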
Gli antag conf: Gli-SUFU antagonism confirmation, single concentration; shares compounds with Gli-Sufu block; Sufu-KO-LIGHT cells, Gli luciferase reporter, luminescence; inhibition, % at 5 µM; 2,500 compounds, 40% hits; AID 602428;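 active = mean inhibition at 5 µM reaching about 45%, limit read from the data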;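 note: plate controls were DMSO-treated cells for no effect and wells lacking cells for full effect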
SufuKO cytotox: cytotoxicity counter-screen for Gli-SUFU antagonists; 2,500 compounds, 32% hits; cytotoxicity, % at 5 µM; Sufu-KO-LIGHT cells cytotoxicity, ATP luminescence; shares compounds with Gli-Sufu block; AID 651994;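 active = mean cytotoxicity at 5 µM above about 25%, limit read from the data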;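 note: cells exposed to compound overnight for roughly 16 to 18 hours; plate controls were DMSO wells with cells for no effect and medium without cells for full effect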
Wnt3a cs: Wnt3a reporter inhibition counter-screen; shares compounds with Gli-Sufu block; Wnt-LIGHT cells, Wnt3a-driven luciferase reporter, luminescence; inhibition, % at 6.25 µM; 2,500 compounds, 20% hits;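 active = mean inhibition above about 25%, limit read from the data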
The depositor's hits bear a star. This is a sample that favours compounds with a hit; in the whole collection about 1.3% have one here.

CC(C)Cn1c(N)c(C(=O)COC(=O)C2Cc3ccccc3CN2S(C)(=O)=O)c(=O)n(C)c1=O (stereo not drawn) was read as NR2F2 inh 25.6, Gli-Sufu block 55.6*, LRH-1 inv ag 19.1, NCOA1 inh -1.7, SRC2 inh 20.8, SRC3 inh -0.1, Gli antag conf 61.5*, SufuKO cytotox 31.0* and Wnt3a cs 8.0.
COC(=O)c1cc(S(=O)(=O)N2CCOCC2)c(Cl)cc1N1CCOCC1 was read as NR2F2 inh -7.3, Gli-Sufu block 1.2, LRH-1 inv ag 8.1, NCOA1 inh -16.3, SRC2 inh -16.9 and SRC3 inh -22.1.
For CCOc1ccc(NC(=O)CCNC(=O)C2CCN(S(=O)(=O)c3ccccc3)CC2)cc1 the results were NR2F2 inh 3.2, Gli-Sufu block 57.3*, LRH-1 inv ag 5.3, NCOA1 inh -10.8, SRC2 inh 16.1, SRC3 inh -4.4, Gli antag conf 13.9, SufuKO cytotox 25.6* and Wnt3a cs -26.2.
For CCCCC(=O)N[C@H]1CC[C@@]23CCCN2C(=O)CCC[C@H]3[C@H]1C the results were NR2F2 inh 3.1.
CC1CCC(NC(=O)c2cccc(S(=O)(=O)N3CCN(c4ccccc4)CC3)c2)CC1 (stereo not drawn) was read as NR2F2 inh 11.4, Gli-Sufu block 50.1, LRH-1 inv ag -0.3, NCOA1 inh 1.1, SRC2 inh -13.9, SRC3 inh -11.5, Gli antag conf 46.9*, SufuKO cytotox 24.9 and Wnt3a cs -30.1.
`O=C(COc1ccccc1)N1CCN(c2nnc(-c3ccccc3)c3ccccc23)CC1` gave NR2F2 inh 19.4, Gli-Sufu block 96.3*, LRH-1 inv ag -7.9, NCOA1 inh -6.6, SRC2 inh 8.3, SRC3 inh 2.8, Gli antag conf 31.8, SufuKO cytotox 3.2 and Wnt3a cs 1.3.
`COc1ccccc1CNC(=O)[C@H](C)N1C(=O)N2CCc3c([nH]c4ccccc34)[C@@]2(C)C1=O` gave NR2F2 inh 6.0, Gli-Sufu block 65.9*, LRH-1 inv ag 6.8, NCOA1 inh 4.2, SRC2 inh 5.9, SRC3 inh 13.8, Gli antag conf 34.1, SufuKO cytotox 5.4 and Wnt3a cs 1.8.
`CC[C@@H](CCCc1ccc(F)cc1)CN(Cc1ccc(OC)cc1)S(=O)(=O)c1ccc(C)cc1` gave NR2F2 inh 7.5 and SRC2 inh 25.4.
Cc1ccc(-n2c(-c3ccc(Cl)cc3)c[n+]3c2CCC3)cc1 was read as NR2F2 inh 33.9, Gli-Sufu block 76.2*, LRH-1 inv ag 26.4, NCOA1 inh 11.1, SRC2 inh 35.2, SRC3 inh 38.3, Gli antag conf 77.2*, SufuKO cytotox 37.4* and Wnt3a cs 7.2.
For CC(=O)Nc1cc2nn(-c3ccccc3)nc2cc1Cl the results were NR2F2 inh -48.8, Gli-Sufu block -88.7, LRH-1 inv ag -80.1, NCOA1 inh -99.4, SRC2 inh -82.1 and SRC3 inh -66.6.
For CCCCCC[C@@H](CCCc1ccccc1OC)CN(CCCC)S(C)(=O)=O the results were NR2F2 inh -25.1 and SRC2 inh 1.2.
COc1ccc(NC(=S)Nc2ccc(Oc3ccccc3)cc2)cc1 was read as NR2F2 inh 4.7, Gli-Sufu block 76.7*, LRH-1 inv ag 15.8, NCOA1 inh -2.4, SRC2 inh 29.2, SRC3 inh 12.4, Gli antag conf 38.4, SufuKO cytotox 21.8 and Wnt3a cs 0.1.
`CN1CCCN(C(=O)CSc2nnc(-c3cccnc3)n2C2CCCCC2)CC1` gave NR2F2 inh -6.0 and SRC2 inh -8.1.
`CCOc1ccc2cc(C(=O)NCc3ccccc3)c(=N)oc2c1` gave NR2F2 inh 3.1, Gli-Sufu block 53.6, LRH-1 inv ag -8.5, NCOA1 inh 4.6, SRC2 inh -7.1, SRC3 inh -8.9, Gli antag conf 8.0, SufuKO cytotox 13.2 and Wnt3a cs -39.3.
Screening Cc1cccc(N(Cc2ccccc2)C(=O)CCl)c1 returned NR2F2 inh 9.5, Gli-Sufu block 76.9*, LRH-1 inv ag 33.0, NCOA1 inh 2.2, SRC2 inh 60.0*, SRC3 inh 26.2, Gli antag conf 29.1, SufuKO cytotox 27.5* and Wnt3a cs -8.6.
NC(=O)c1ccc(N2CCN(c3ccccc3F)CC2)c([N+](=O)[O-])c1 was read as NR2F2 inh 3.1, Gli-Sufu block 57.0*, LRH-1 inv ag -8.0, NCOA1 inh 15.4, SRC2 inh 27.2, SRC3 inh 13.1, Gli antag conf 20.8, SufuKO cytotox 13.3 and Wnt3a cs -6.9.
CCOC(=O)c1cc(CC)sc1NC(=O)c1cc(OCC)c(OCC)c(OCC)c1 was read as NR2F2 inh -17.3, Gli-Sufu block 99.2*, LRH-1 inv ag 13.3, NCOA1 inh 9.5, SRC2 inh -9.6, SRC3 inh -2.1, Gli antag conf 26.8, SufuKO cytotox 6.1 and Wnt3a cs -17.1.
Screening CC(=O)c1cn(CC(=O)Nc2c(C)cccc2C)c2ccccc12 returned NR2F2 inh 37.3, Gli-Sufu block -9.1, LRH-1 inv ag 19.2, NCOA1 inh 15.1, SRC2 inh 19.7 and SRC3 inh 21.9.
CCOc1ccc(NC(=O)CCCc2cc(-c3ccc(OCC)cc3)on2)cc1 was read as NR2F2 inh 5.0, Gli-Sufu block 8.4, LRH-1 inv ag -13.3, NCOA1 inh -44.4, SRC2 inh -13.8 and SRC3 inh -14.8.
Screening CCn1cc(CN2CCC(n3nccc3NC(=O)CCc3ccccc3)CC2)cn1 returned NR2F2 inh 4.9, Gli-Sufu block 83.5*, LRH-1 inv ag -15.1, NCOA1 inh 0.2, SRC2 inh -9.1, SRC3 inh 2.6, Gli antag conf 33.8, SufuKO cytotox 11.9 and Wnt3a cs 9.4.
`COc1ccc(NC(=O)c2c(Nc3ccccc3)sc(C(=O)c3ccc(F)cc3)c2N)cc1` gave NR2F2 inh 3.4, Gli-Sufu block 74.8*, LRH-1 inv ag 9.7, NCOA1 inh 13.5, SRC2 inh 5.1, SRC3 inh -2.2, Gli antag conf 85.4*, SufuKO cytotox 34.6* and Wnt3a cs 81.2*.

Screening results deposited in PubChem BioAssay by several laboratories.
